The full data set covers some 7,900 targets. This sample favours those with a hit. About 0.6% of all pairs of compound and target were hits.
Compound: C1=CC=C2C(=C1)C3=NNC4=CC=CC(=C43)C2=O
Assay: log2 fold change, soluble protein after heating vs DMSO (PISA); higher = thermal stabilisation; K562 cells, 10 uM, 30 min; active = over 0.2 and 3.5 SD of the protein, either way, in both replicates (recomputed)
How it was run: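 Quantification of soluble protein used TMTpro 16plex LC-MS/MS, with channel sums equalised. Samples were the supernatant after 21,000xg for 90 min of pooled aliquots from K562 cells (2×10^6 cells/mL) treated with 10 μM compound for 30 min, heated for 3 min over 48°C-58°C, and extracted in PBS with 0.5% NP-40 at 4°C. Values, from duplicates, describe thermal stability against control samples on a log2 fold-change scale.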

UniProt Q93075, sequence (Q93075 whole entry, looked up): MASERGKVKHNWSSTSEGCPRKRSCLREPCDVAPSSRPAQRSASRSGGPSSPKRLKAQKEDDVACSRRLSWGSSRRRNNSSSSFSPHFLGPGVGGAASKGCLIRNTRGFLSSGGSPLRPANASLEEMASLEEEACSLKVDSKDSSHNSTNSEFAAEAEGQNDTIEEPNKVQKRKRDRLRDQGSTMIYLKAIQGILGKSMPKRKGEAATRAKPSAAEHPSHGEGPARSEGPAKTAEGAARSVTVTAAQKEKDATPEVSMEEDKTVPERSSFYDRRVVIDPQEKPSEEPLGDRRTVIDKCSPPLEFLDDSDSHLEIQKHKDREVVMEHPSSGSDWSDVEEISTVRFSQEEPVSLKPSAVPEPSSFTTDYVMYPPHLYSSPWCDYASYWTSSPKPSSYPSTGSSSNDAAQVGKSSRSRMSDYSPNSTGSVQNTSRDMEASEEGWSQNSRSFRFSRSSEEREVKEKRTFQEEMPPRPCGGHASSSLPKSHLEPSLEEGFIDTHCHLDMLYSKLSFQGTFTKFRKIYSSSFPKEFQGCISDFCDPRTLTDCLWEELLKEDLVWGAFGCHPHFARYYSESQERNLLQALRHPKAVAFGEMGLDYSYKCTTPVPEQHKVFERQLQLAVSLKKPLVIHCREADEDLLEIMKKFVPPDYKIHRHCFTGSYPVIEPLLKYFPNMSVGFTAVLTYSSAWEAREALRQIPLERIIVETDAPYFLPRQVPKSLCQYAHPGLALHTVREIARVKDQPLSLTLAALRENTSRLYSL
UniProt Q969S0, sequence (Q969S0 whole entry, looked up): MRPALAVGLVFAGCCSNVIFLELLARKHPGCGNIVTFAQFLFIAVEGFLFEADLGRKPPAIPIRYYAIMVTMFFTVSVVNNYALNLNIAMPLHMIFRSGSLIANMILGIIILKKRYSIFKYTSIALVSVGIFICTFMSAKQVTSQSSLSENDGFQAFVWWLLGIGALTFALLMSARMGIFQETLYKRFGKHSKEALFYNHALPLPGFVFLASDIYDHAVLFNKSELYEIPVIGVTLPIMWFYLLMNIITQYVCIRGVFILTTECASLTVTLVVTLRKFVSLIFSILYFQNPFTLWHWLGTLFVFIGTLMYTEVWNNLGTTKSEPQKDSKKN
UniProt Q15208, sequence (Q15208 whole entry, looked up): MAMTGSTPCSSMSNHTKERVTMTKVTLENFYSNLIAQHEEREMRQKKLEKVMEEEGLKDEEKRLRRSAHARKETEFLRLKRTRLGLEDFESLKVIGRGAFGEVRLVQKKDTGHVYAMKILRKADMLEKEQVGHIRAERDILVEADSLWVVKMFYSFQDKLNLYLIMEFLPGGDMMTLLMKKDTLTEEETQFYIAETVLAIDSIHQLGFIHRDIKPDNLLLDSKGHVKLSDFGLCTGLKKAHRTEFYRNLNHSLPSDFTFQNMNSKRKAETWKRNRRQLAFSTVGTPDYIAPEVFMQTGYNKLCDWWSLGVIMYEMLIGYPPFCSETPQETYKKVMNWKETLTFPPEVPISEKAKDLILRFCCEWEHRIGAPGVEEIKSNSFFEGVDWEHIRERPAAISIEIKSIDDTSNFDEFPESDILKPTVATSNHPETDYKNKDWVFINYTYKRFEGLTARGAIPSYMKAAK
UniProt Q9ULP9, sequence (Q9ULP9 whole entry, looked up): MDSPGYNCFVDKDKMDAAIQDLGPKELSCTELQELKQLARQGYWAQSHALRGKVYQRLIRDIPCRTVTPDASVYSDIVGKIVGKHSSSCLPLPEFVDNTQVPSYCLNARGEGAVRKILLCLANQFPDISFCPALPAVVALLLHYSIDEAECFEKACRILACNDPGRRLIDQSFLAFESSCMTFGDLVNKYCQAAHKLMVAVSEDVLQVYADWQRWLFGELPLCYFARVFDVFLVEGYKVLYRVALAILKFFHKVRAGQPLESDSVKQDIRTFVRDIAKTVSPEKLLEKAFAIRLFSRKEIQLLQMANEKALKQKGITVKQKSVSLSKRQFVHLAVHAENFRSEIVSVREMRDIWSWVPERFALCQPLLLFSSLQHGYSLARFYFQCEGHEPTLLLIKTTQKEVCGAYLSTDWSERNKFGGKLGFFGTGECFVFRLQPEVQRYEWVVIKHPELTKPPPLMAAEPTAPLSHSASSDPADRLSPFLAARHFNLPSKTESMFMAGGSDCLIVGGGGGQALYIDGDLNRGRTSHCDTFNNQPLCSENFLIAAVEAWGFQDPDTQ
UniProt Q8N5G0, sequence (Q8N5G0 whole entry, looked up): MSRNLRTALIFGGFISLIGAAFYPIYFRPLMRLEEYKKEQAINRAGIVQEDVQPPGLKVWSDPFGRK
UniProt Q9Y5W9, sequence (Q9Y5W9 whole entry, looked up): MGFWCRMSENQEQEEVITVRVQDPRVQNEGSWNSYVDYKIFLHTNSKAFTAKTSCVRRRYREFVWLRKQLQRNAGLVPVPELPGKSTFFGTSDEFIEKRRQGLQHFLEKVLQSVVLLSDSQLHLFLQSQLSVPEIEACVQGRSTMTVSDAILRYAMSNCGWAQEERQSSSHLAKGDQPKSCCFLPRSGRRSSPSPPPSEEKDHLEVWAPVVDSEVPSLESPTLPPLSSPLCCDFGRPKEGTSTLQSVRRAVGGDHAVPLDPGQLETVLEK
UniProt Q15582, sequence (Q15582 whole entry, looked up): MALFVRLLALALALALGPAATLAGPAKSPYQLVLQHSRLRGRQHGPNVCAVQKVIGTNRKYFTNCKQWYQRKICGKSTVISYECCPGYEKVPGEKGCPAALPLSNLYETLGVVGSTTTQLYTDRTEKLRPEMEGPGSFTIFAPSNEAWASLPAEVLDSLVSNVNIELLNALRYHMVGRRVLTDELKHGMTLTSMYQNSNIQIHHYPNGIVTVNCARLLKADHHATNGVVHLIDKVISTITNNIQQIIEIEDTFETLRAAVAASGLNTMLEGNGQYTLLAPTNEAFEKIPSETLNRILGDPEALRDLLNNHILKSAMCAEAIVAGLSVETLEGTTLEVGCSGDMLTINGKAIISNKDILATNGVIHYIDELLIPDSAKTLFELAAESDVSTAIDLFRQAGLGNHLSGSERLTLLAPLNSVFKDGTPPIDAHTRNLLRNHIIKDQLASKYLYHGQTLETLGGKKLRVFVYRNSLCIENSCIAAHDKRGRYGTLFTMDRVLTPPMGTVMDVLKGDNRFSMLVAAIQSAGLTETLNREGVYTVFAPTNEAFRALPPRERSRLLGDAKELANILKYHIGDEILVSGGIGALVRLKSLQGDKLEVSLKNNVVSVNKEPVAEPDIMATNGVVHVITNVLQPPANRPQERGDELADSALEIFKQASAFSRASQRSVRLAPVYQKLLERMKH
UniProt Q13242, sequence (Q13242 whole entry, looked up): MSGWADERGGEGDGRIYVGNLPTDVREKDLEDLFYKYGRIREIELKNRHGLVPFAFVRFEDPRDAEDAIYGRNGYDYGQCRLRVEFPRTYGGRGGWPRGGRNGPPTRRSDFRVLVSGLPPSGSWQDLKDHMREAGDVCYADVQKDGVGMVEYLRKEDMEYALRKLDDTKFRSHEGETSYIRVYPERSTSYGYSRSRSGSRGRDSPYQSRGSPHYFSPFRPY
UniProt P23497, sequence (P23497 whole entry, looked up): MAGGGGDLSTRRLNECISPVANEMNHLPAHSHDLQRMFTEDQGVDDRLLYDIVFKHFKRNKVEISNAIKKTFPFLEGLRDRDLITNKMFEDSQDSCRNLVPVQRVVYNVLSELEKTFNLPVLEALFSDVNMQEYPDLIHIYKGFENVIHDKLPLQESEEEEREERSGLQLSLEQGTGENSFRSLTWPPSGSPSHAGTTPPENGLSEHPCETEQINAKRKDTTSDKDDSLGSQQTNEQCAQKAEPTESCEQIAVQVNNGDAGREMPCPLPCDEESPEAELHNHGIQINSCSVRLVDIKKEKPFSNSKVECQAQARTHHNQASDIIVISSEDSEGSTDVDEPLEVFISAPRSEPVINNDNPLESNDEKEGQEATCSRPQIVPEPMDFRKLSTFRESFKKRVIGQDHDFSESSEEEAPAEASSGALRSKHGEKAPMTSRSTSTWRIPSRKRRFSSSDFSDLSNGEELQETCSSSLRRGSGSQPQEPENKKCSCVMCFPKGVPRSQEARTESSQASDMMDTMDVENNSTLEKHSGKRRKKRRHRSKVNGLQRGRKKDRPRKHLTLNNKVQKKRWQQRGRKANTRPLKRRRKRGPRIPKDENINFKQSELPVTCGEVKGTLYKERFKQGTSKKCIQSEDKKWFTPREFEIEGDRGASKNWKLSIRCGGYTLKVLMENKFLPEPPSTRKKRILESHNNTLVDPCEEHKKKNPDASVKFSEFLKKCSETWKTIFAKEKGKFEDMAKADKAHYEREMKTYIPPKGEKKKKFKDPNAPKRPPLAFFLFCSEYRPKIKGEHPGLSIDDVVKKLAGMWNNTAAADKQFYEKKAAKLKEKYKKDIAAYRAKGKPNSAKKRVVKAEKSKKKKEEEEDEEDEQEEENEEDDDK
UniProt Q9Y5L4, sequence (Q9Y5L4 whole entry, looked up): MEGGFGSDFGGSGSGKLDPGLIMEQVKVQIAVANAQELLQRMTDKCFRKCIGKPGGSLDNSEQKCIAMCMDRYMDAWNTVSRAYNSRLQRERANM
UniProt Q92844, sequence (Q92844 whole entry, looked up): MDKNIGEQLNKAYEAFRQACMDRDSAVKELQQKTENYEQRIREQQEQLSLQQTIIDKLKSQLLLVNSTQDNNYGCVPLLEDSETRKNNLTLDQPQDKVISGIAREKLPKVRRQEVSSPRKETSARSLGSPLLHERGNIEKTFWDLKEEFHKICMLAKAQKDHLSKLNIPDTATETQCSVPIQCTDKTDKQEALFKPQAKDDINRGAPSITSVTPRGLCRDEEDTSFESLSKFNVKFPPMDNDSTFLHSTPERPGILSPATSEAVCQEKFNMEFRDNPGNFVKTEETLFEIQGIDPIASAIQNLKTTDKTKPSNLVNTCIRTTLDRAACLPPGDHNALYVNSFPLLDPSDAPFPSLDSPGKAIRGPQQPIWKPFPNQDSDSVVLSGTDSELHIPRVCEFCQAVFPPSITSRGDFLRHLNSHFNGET
UniProt Q9Y5J6, sequence (Q9Y5J6 whole entry, looked up): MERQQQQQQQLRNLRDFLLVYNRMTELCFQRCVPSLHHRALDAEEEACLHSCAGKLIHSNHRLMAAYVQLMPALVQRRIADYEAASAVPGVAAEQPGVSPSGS

Target | log2 fold change
STK38 (UniProt Q15208) | 0.049 (inactive)
TBC1D24 (UniProt Q9ULP9) | 0.053 (inactive)
SMARCA4 (UniProt P51532) | -0.124 (inactive)
TAOK3 (UniProt Q9H2K8) | -0.007 (inactive)
SP100 isoform 4 (UniProt P23497) | -0.05 (inactive)
SLC35B4 (UniProt Q969S0) | -0.243 (inactive)
TBRG4 (UniProt Q969Z0) | -0.201 (inactive)
TIMM10B (UniProt Q9Y5J6) | 0.543 (inactive)
SMIM20 isoform 2 (UniProt Q8N5G0) | -0.051 (inactive)
SPTBN4 (UniProt Q9H254) | 0.061 (inactive)
TGFBI (UniProt Q15582) | -0.133 (inactive)
STARD3NL (UniProt O95772) | 0.103 (inactive)
TJP1 (UniProt Q07157) | -0.029 (inactive)
TANGO6 (UniProt Q9C0B7) | -0.056 (inactive)
TANK (UniProt Q92844) | -0.028 (inactive)
SRC isoform 2 (UniProt P12931) | -0.049 (inactive)
SUOX (UniProt P51687) | -0.004 (inactive)
SNRNP40 (UniProt Q96DI7) | -0.005 (inactive)
SNX11 (UniProt Q9Y5W9) | -0.042 (inactive)
TIMM13 (UniProt Q9Y5L4) | -0.005 (inactive)
TATDN2 (UniProt Q93075) | 0.003 (inactive)
SRSF9 (UniProt Q13242) | -0.229 (inactive)
SLC35F6 (UniProt Q8N357) | -0.024 (inactive)
